G9a block = qHTS Assay for Inhibitors of Histone Lysine Methyltransferase G9a; Histone-lysine N-methyltransferase EHMT2 (Homo sapiens), Q96KQ7; Potency, µM (titrated, usually from 102 µM), hits mostly inhibitors; AID 504332, 2011; 350,000 compounds, 8.8% hits; G9a H3K9 monomethylation, AlphaScreen, 2 h; note: nearly all actives have a fitted effect of over 75% in size
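Chemiluminescent proximity detection of H3K9 monomethylation, read after 10 min bead incubation in the dark. Reaction: 20 nM G9a, 500 nM biotin-H3K9 peptide, 20 uM SAM cofactor, 2 h, room temperature, following 15 min enzyme-compound preincubation.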
PLK1 PBD block = qHTS for Inhibitors of PLK1-PDB (polo-like kinase 1 - polo-box domain): Primary Screen; Plk1 PBD binding of FITC phosphopeptide, fluorescence polarization; Potency, µM, usual class: inhibitors; 360,000 compounds, 2.8% hits; AID 720504, 2013; note: series mostly up to about 57 µM; nearly all actives have a fitted effect of over 65% in size
JMJD2A Tudor = qHTS Assay for Inhibitors of JMJD2A-Tudor Domain. Lysine-specific demethylase 4A (Homo sapiens), O75164. AlphaScreen JMJD2A-Tudor / H3K4me3 peptide binding. Potency, µM (titrated, usually from 114 µM), most hits filed as inhibitors. 390,000 compounds, 4.4% hits; note: nearly all actives have a fitted effect of over 50% in size
Target sequence (O75164 whole entry, looked up, the tested form may be a part): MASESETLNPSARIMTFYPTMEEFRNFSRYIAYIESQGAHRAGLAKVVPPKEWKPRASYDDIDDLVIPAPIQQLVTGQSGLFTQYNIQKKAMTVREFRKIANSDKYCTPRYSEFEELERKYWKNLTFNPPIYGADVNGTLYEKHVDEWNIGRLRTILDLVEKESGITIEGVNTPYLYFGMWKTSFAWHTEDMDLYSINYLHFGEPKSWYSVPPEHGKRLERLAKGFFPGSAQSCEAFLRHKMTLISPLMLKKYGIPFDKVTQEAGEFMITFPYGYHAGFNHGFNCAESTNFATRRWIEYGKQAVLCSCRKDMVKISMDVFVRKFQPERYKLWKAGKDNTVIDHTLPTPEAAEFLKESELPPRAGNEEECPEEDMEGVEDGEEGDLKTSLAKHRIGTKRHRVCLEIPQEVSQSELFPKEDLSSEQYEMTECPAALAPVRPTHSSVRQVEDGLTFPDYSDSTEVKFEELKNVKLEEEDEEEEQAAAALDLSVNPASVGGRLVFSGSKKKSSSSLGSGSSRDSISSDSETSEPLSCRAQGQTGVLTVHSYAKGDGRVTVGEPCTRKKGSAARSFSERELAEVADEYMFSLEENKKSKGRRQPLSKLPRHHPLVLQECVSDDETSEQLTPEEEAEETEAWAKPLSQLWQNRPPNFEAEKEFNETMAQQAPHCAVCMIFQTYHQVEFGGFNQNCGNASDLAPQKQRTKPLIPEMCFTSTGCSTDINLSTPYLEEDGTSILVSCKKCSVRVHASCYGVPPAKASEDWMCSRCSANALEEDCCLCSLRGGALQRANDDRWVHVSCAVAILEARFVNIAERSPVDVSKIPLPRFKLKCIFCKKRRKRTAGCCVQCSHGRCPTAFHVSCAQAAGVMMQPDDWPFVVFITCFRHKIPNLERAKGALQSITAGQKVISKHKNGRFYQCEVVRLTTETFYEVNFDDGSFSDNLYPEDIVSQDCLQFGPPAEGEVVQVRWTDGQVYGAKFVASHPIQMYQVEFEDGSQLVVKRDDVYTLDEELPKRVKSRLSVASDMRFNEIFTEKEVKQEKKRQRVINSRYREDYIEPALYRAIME
BAZ2B inh = qHTS Assay for Inhibitors of BAZ2B; Bromodomain adjacent to zinc finger domain protein 2B (Homo sapiens), Q9UIF8; AlphaScreen BAZ2B-H3K14Ac peptide displacement; Potency, µM (highest dose often 114 µM), hits mostly inhibitors; 360,000 compounds, 4.4% hits; AID 504333, 2011; note: nearly all actives have a fitted effect of over 60% in size
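Multi-concentration screen (max 110 uM) measuring displacement of acetylated histone H3 peptide from BAZ2B by AlphaScreen, using 50 nM protein, 50 nM peptide and 10 ug/mL streptavidin donor plus Ni-chelate acceptor beads.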
HP1b chromo inh = HTS for Inhibitors of HP1-beta Chromodomain Interactions with Methylated Histone Tails; Chromobox protein homolog 1 (Homo sapiens), P83916; AlphaScreen HP1-beta / biotin-H3K9me3 peptide binding; Potency, µM (series often up to 114 µM), actives largely listed as inhibitors; 390,000 compounds, 0.56% hits; AID 540317, 2011; note: nearly all actives have a fitted effect of over 70% in size
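HP1-beta protein (50 nM final) preincubated 30 min at room temperature with biotinylated H3(1-18)K9me3 peptide (50 nM) in PBS pH 7.4, 0.01% Tween-20, then compound added for 30 min. AlphaScreen streptavidin donor/nickel chelate acceptor beads (10 ug/mL final), 30 min dark, luminescence read.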
Sfp PPTase inh = qHTS Assay for Inhibitors of Bacillus subtilis Sfp phosphopantetheinyl transferase (PPTase); 310,000 compounds, 3.5% hits; Potency, µM, most hits filed as inhibitors; AID 1490, 2009; Biochemical Sfp PPTase activity, qHTS;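 note: the enzyme is Sfp with the accession as filed and its product quenches rhodamine fluorescence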
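Reaction rates are the 30-min fluorescence difference (ex 525, em 598 nm) in wells containing 15 nM Sfp, 5 uM rhodamine-CoA and 12.5 uM BHQ-2-YbbR at pH 7.6 with 10 mM MgCl2.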
A number is an active result; – = inactive; ? = inconclusive; · = not tested or not shown; ! = not active in a repeat; [ ] = another dose, or the depositor's remark. Most compounds without a hit are left out; they make up all but 12% or so of the library. Calls come from the whole dose curve; as a rule, active = well fitted curve in the direction sought with a large enough effect; inconclusive = small, poorly fitted or top-dose-only effect, or another doubt; inactive = no such curve, though single readings can be large; an effect the other way counts as inactive or inconclusive.

SMILES	G9a block	PLK1 PBD block	JMJD2A Tudor	BAZ2B inh	HP1b chromo inh	Sfp PPTase inh
CN=c1sc(C(=O)Nc2cccc(Cl)c2)cc(=O)n1C	–	?	44.7µM	–	–	–
O=C(CSc1ccccc1F)NC(=O)NCc1ccco1	–	?	–	39.8µM	–	44.7µM
C=CCn1c(=O)c(CCC(=O)Nc2ccc(N3CCOCC3)cc2)nc2cc(C(F)(F)F)ccc21	·	21.2µM	35.5µM	–	–	–
Cc1nn(CC(=O)NCc2cccc(F)c2)c(=O)c2cccn12	·	–	56µM	–	?	–
COc1cc(C(=O)O)ccc1O	–	–	–	–	–	–
CC(C)CC(=O)Nc1ccc(C(=O)CN2CCC(C)CC2)cc1	10µM	–	–	–	–	?
C(=N\Nc1nc2ccccc2[nH]1)/c1cccc2cccnc12	·	–	14.1µM	7.08µM	–	–
COc1ccccc1NC(=O)C1CCN(S(=O)(=O)c2ccc3[nH]c4c(c3c2)CCCCC4)CC1	3.5µM	·	–	–	–	·
O=C(Cc1coc2cc3c(cc12)CCC3)OCc1cc(=O)n2c(n1)sc1ccccc12	–[12.7 µM]	–	?	50µM	?	40µM
Cc1cccc(CN2C(=O)c3ccccc3Sc3ccc(C(=O)NC4CCCCC4)cc32)c1	–	·	–	–	–	·
CN(C)CCNC(=O)c1cccc2nc3cccc(F)c3nc12	·	–	–	·	–	·
CCc1ccc(NC(=O)CC2C(=O)N(c3cccc(OC)c3)C(=O)N2Cc2ccco2)cc1 (stereo not given)	?	·	–	–	–	·
CCOC(=O)CN1C(=O)C2(OCCCO2)c2cc(Br)ccc21	–	–	–	–	–	–
Cc1ccc(NS(=O)(=O)c2cc(C(=O)NCCCN(C)C)ccc2Cl)cc1Cl	79µM	–	–	–	–	·
O=C1c2ccccc2C(Nc2ccccc2)N1Cc1ccc2c(c1)OCO2 (stereo not given)	?	–	–	–	–	–
COc1ccccc1/C=C1\SC(=S)N(CCC(=O)N2CCCCC2CCO)C1=O (stereo not given)	?	–	?	–	–	–
CCSc1nc(-c2ccc(OC)cc2)nc2c1Cc1c(CO)cnc(C)c1O2	–	·	–	–	–	·
Cc1cccc(NC(=O)C2C(C(=O)O)C3C=CC2C32CC2)c1C (stereo not given)	–	–	–	–	–	?
Cc1cccc(-n2cc(-c3ccccc3)c3c(=O)[nH]cnc32)c1	?	?	79µM	45µM	?	–
Cc1ccccc1NC(=O)COC(=O)Cc1ccsc1	–	27µM	–	–	–	–
COc1ccc2[nH]c(C)c(CCN(Cc3cccs3)C(=S)Nc3ccc(F)cc3)c2c1	?	–	?	?	?	–
O=c1c2cn[nH]c2nc(SCc2cc(=O)n3cc(Br)ccc3n2)n1-c1ccc(Br)cc1	?	21µM	–	–	–	–
CCc1ccc2oc(=O)cc(CN3CCN(c4ccc(F)cc4)CC3)c2c1	50µM	–	–	–	–	–
CC(C)NC(=O)N1CC[C@@]2(CCCN(C(=O)Oc3ccccc3)C2)C1	–[12.7 µM]	·	·	·	·	–
Cc1cccc(C)c1NC(=O)c1ccc2c(c1)nnn2C1CCCC1	–	·	–	–	–	·
SMILES	G9a block	PLK1 PBD block	JMJD2A Tudor	BAZ2B inh	HP1b chromo inh	Sfp PPTase inh
CCOc1ccc(CN2CCNC(=O)C2CC(=O)NCCc2cnccn2)cc1 (stereo not given)	?	–	–	–	–	–
COc1cccc2c1C(=O)C=C(C)C2=O	–	–	–	–	–	–
N#Cc1nc(-c2ccc(Cl)cc2)oc1NCCc1ccccn1	?	–	–	–	–	–
S=C(NCCCc1cnc[nH]1)NCCCN(Cc1ccccc1)c1ccc(Br)cn1	·	·	56µM	·	·	·
CCOc1ccc(N=Cc2ccc3ccccc3c2)cc1	–	–	–	–	–	–
CCOC(=O)COc1ccc(/C=C2/SC(=Nc3ccccc3)N(Cc3cccnc3)C2=O)cc1OC	?	–	–	?	–	?
COc1ccccc1C(=O)NC(=S)Nc1cccnc1Cl	10µM	?	–	–	?	45µM
COc1ccc(CN(C)c2ccc(S(=O)(=O)N3CCN(C)CC3)cc2[N+](=O)[O-])cc1OC	–[12.7 µM]	–	?	?	–	·
C/C(=N\NC(=O)C(=O)Nc1ccc(C)c(Cl)c1)c1ccncc1	–	–	–	–	–	–
Cn1c[n+](C)cc1/C=N/O	40µM	–	50µM	89µM	–	–
COc1ccc(-c2nnc3ccc(SCC(=O)Nc4cc(C)on4)nn23)cc1	56µM	·	·	·	·	–
CC(=O)Oc1ccc2cc(-c3nc4c(s3)CCc3ccccc3-4)c(=O)oc2c1	·	·	–	·	–	·
CCCN(Cc1ccccc1)C(=S)Nc1cccc(C(F)(F)F)c1	–	–	–	–	–	–
CC(=O)c1ccc(S(=O)(=O)N2CCN(C(C)C(=O)N(C)Cc3ccccc3)CC2)cc1 (stereo not given)	·	–	–	·	–	·
NS(=O)(=O)c1cccc(NC(=O)COC(=O)CNC(=O)c2ccc(-c3ccccc3)cc2)c1	?	–	–	–	–	·
Cc1cccc(C)c1NC(=S)/N=C/N(C)C	–	?	14µM	–	–	–
Nc1ccc(-c2n[nH]c(=O)c3ccccc23)cc1N	8.9µM	–	–	–	–	14µM
COC1=C(OC)C(=O)C(CCCCCCCCCCO)=C(C)C1=O	?	·	·	50µM	·	–
CC1CCc2c(sc(/N=C/c3ccco3)c2C(N)=O)C1 (stereo not given)	?	–	–	–	–	–
O=C(COc1ccccc1)NCCSCc1ccco1	–	–	?	?	–	–
S=C1Cc2ccccc2C(c2ccc(Cl)cc2)N1 (stereo not given)	?	?	?	?	?	–
Cc1cc(NCc2ccncc2)ccc1Br	·	–	18µM	50µM	?	79µM
CCC(=O)NC(=S)NNC(=O)c1ccc(NC(=O)c2ccccc2)cc1	7.1µM	–	?	–	–	–
CC1CN(C(=O)COC(=O)CSc2ccc([N+](=O)[O-])cc2)CC(C)O1 (stereo not given)	?	17µM	–	–	–	·
